Bioassay records as filed in PubChem BioAssay.
This is a sample that favours compounds with a hit; in the whole collection about 3.3% have one here.
AmpC no deterg – inhibitors of E. coli AmpC beta-lactamase without detergent; P00811; AmpC nitrocefin hydrolysis, absorbance 480 nm, 0.0001% Triton; Potency, µM (highest dose often 57.1 µM), inactives show top-dose activity change, negative = inhibition, usual class: inhibitors; hit rate 0.52% among 330,000;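 also: plate controls were no compound for no effect and no enzyme for full effect; nearly all actives have a fitted effect of over 20% in size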
Target sequence (P00811 whole entry, looked up): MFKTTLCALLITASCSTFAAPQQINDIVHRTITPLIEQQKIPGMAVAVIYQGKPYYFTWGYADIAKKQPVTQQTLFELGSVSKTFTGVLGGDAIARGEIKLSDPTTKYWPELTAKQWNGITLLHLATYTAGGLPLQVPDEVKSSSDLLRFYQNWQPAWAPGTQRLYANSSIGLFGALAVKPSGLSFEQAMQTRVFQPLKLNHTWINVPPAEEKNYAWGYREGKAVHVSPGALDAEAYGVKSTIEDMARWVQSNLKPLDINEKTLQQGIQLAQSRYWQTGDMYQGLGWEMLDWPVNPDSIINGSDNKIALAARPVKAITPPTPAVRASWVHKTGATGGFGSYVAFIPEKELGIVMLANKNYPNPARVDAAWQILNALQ
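20 mM phosphate pH 7.0 + 0.01% (detergent screen) or 0.0001% Triton X-100; 5.3 nM AmpC reagent; cpd preinc 15 min RT; nitrocefin (800 uM stock) to start; A480 q20 s × 4 min; Activity was normalised to no-enzyme and no-compound control wells.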
AmpC inh detg – inhibitors of E. coli AmpC beta-lactamase with detergent | hit rate 0.041% among 370,000 | Potency, µM (series often up to 114 µM), for the others: top-dose activity change, negative = inhibition, actives largely listed as inhibitors | P00811 | AmpC hydrolysis of nitrocefin, absorbance 480 nm, 0.01% Triton;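 also: 0% = no-compound wells and -100% = no-enzyme wells; nearly all actives have a fitted effect of over 25% in size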
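20 mM phosphate pH 7.0 + 0.01% (detergent screen) or 0.0001% Triton X-100; 5.3 nM AmpC reagent; cpd preinc 15 min RT; nitrocefin (800 uM stock) to start; A480 q20 s × 4 min; Activity was normalised to no-enzyme and no-compound control wells.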
Sm TGR block – blocks Schistosoma mansoni thioredoxin glutathione reductase | hit rate 3% among 360,000 | purified TGR, DTNB reduction, TNB absorbance 405 nm | Q962Y6 | Potency, µM (top dose mostly 114 µM), inactives show at the top dose activity change, negative = inhibition, actives largely listed as inhibitors; also: nearly all actives have a fitted effect of over 60% in size
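Kinetic colorimetric format: TGR-catalysed, NADPH-driven DTNB reduction monitored via TNB absorbance. Enzyme dispensed at 20 nM; compound exposure 15 min at room temperature before reaction start.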
* hit, by the source's call; ? = inconclusive; · = no result shown. Calls follow the shape of the dose curve; as a rule, active = well fitted curve in the direction sought with a large enough effect; inconclusive = small, poorly fitted or top-dose-only effect, or another doubt; inactive = no such curve, though single readings can be large; an effect the other way counts as inactive or inconclusive. Unless noted, % is scaled to controls: 0 for no effect and ±100 for the full control effect; potency is read from the fitted curve at half-maximal effect.

SMILES	AmpC no deterg	AmpC inh detg	Sm TGR block
O=C(CCC(=O)c1cccs1)OCC(=O)c1ccc(F)cc1	-50%	·	·
Cc1ccc(C(=O)CC(=O)c2ccccc2)cc1	-21%	?	-9%
COc1ccc(Cl)cc1NS(=O)(=O)c1ccc2c(c1)NC(=O)CC(=O)N2	·	4%	-6%
O=C(Nc1ccc2c(c1)N(C1CCCC1)C(=O)c1ccccc1S2)c1cccc(F)c1	·	8%	9%
Cc1ccc(NC(=O)C(=O)NCC(c2cccnc2)N2CCN(Cc3ccccc3)CC2)cc1F (stereo not drawn)	·	21%	11%
Cc1ccc(-c2cc(C(=O)NC3=NCCS3)c3cc(Br)ccc3n2)o1	-6%	-21%	2.8µM*
C=CCC(C=C)S(=O)(=O)c1ccc(C)cc1 (stereo not drawn)	-7%	1%	-20%
Cc1ccc(S(=O)(=O)NC(C(=O)Oc2ccc3ccc(=O)oc3c2)c2ccccc2)cc1 (stereo not drawn)	-45%	-3%	?
O=C(Nc1cccc(S(=O)(=O)NC2=NCCCCC2)c1)c1cc(-c2ccc(Cl)cc2)nc2ccccc12	?	-6%	6%
Cc1c(N=Nc2c(O)[nH]c(=O)[nH]c2=O)c(=O)n(-c2ccccc2)n1C	-20%	-5%	-2%
CCOC(=O)c1cc(-c2ccc(C)cc2)n(CCC(=O)Nc2nc3c(C)cccc3s2)c1C	·	-6%	12%
Cc1nnc(Sc2cc(NCCCO)c([N+](=O)[O-])c3nonc23)s1	28µM*	?	0.32µM*
O=C(O)CCc1ccc(-c2cccs2)n1-c1ccc(C(=O)O)cc1	-43%	?	7.9µM*
Cc1ccc(S(=O)(=O)NCCC(=O)Oc2ccc3ccc(=O)oc3c2)cc1	-26%	3%	16µM*
CC(C)(C)c1ccc(C(=O)NCC(c2cccs2)S(=O)(=O)c2ccccc2)cc1 (stereo not drawn)	·	1%	-4%
O=C1CN(C(=O)COC(=O)C2=COCCO2)c2ccccc2N1	-9%	-6%	0%
O=C(O)c1ccccc1Nc1ccc([N+](=O)[O-])c2nonc12	-3%	-12%	35µM*
CCOc1ccc(C(=O)Nc2ccc3oc(-c4cccc5ccccc45)nc3c2)cc1	·	1%	-5%
CCN(CC)Cc1c(NC(=O)c2ccccc2)sc(C)c1C	-25%	?	8.9µM*
COc1ccc(OC)c(N(CC(=O)NCCSCc2ccco2)S(=O)(=O)c2ccccc2)c1	48%	4%	45µM*
CC(C)NC(=O)Cn1c(=O)nc(-c2ccccc2)c2ccccc21	·	0%	4%
COC(=O)c1ccc(Cn2cc(/C=C\[N+](=O)[O-])c3ccccc32)o1	-41%	-5%	-30%
COc1ccccc1NC(=O)c1sc2ncn(Cc3ccccc3Cl)c(=O)c2c1C	·	-7%	12%
COc1cccc(N2CC(NC(=O)COc3ccc4ccccc4c3)CC2=O)c1 (stereo not drawn)	·	1%	-1%
COc1ccccc1NC(=O)c1cc2c([nH]c1=O)CC(C)(C)CC2=O	·	2%	0%
SMILES	AmpC no deterg	AmpC inh detg	Sm TGR block
Cc1cccc(C(=O)CC(=O)c2cc(Cl)ccc2O)c1	-41%	-7%	-4%
O=C(O)/C=C/C(=O)N(CC1CCCO1)C1CC(=O)N(c2c(Cl)cccc2Cl)C1=O (stereo not drawn)	-14%	1%	40µM*
Oc1cc(O)cc(/C=C/c2ccc(O)c(O)c2)c1	-28%	1%	22µM*
O=C(Nc1cccc(NC(=O)c2cccs2)c1)c1ccc2c(c1)OCCO2	7.1µM*	-4%	-7%
Cc1ccc(NC(=O)CSC(C)C(=O)OCC(=O)N2CCN(C(=O)c3ccco3)CC2)cc1 (stereo not drawn)	-20%	-10%	50µM*
CCOC(=O)C1(CCOc2ccccc2)CCN(Cc2ccc(O)cc2)CC1	1%	-14%	0%
Cc1ccc(CNC(=O)c2cc(Cl)cc(Cl)c2)n1C	-37%	1%	32µM*
N#Cc1ccc(CN2C(=O)c3ccccc3Sc3ccc(C(=O)OCc4ccco4)cc32)cc1	·	25%	-31%
CC(C)CCn1c(=O)c2sccc2n2c(CCCC(=O)Nc3ccc(C(C)C)cc3)nnc12	·	21%	6%
Cc1oc(-c2ccccc2F)nc1CS(=O)(=O)CC(=O)NC1CCCC1	0%	?	40µM*
CC(C)CC(C(=O)NCC1CCN(Cc2ccc(F)cc2)CC1)N1Cc2ccccc2C1=O (stereo not drawn)	·	0%	0%
CC1=C(C(=O)Nc2ccccc2)C(c2cccnc2)n2nc(SCc3ccccc3F)nc2N1 (stereo not drawn)	·	1%	-17%
CCCOc1ccccc1N1C(=O)CC(N(O)c2ccccc2)C1=O (stereo not drawn)	10%	1%	-14%
CC1CCCCN1C(=O)Cn1c(SCC(=O)N(C)c2ccccc2)nc2ccccc21 (stereo not drawn)	·	19%	-1%
O=C(CCCN1C(=O)C(c2ccccc2)Oc2cccnc21)Nc1ccc(Br)cc1F (stereo not drawn)	·	2%	-2%
CCc1ccccc1NC(=O)/C(=C/c1ccco1)c1ccccc1	-27%	-14%	35µM*
Cc1ccc(-n2c(=O)[nH]c3c(C(N)=O)nc(-c4ccc(C)o4)nc32)cc1	7%	-13%	32µM*
Cc1ccc(Cl)cc1NC(=O)CN1C(=O)C(C)(C)c2cc(S(=O)(=O)N3CCCCC3)ccc21	·	-5%	-10%
Cc1ccc2c(c1)NC(=O)C(CC(=O)NCCCN1CCCC1)O2 (stereo not drawn)	14%	-13%	-8%
CC(=O)Oc1ccc(N2C(=O)C3C(C2=O)C2C=CC3C23CC3)cc1[N+](=O)[O-] (stereo not drawn)	-12%	1%	18µM*
O=[N+]([O-])c1cc(/C=N/O)ccc1Oc1cccc(Cl)c1	-29%	3%	·
CCC(CC)C(=O)Nc1ccccc1C(=O)OCc1cc(=O)n2nc(C3CCCCC3)sc2n1	·	-6%	-5%
O=C(Cc1ccc(Br)cc1)Nc1cccc(S(=O)(=O)N2CCOCC2)c1	-16%	?	-1%
Cc1ccccc1Nc1c(-c2cccnc2)nc2ccc(Cl)cn12	·	9%	7%
COc1ccc(CNC(=O)c2ccc(N3CCCC3)c(NC(=O)NCc3ccc(F)cc3)c2)cc1	·	0%	-1%
O=C(O)c1nccnc1C(=O)Nc1ccc(S(=O)(=O)N2CCOCC2)cc1	-13%	-14%	25µM*
CCCCN(C(=O)c1cc(-c2ccco2)nc2ccccc12)c1c(N)n(CCCC)c(=O)[nH]c1=O	-28%	?	3.5µM*
COc1cc(C=O)ccc1Oc1nnnn1-c1ccc(C(N)=O)cc1	-12%	-12%	0%
COc1ccc(C2CC(=O)c3c([nH]c(C(=O)OC4CCCCCC4)c3C)C2)cc1OC (stereo not drawn)	·	10%	3%
Cc1ccc(NC(=O)Cn2nc(-c3ccccc3)nc(Cc3ccc(Cl)cc3)c2=O)cc1	·	4%	7%
